Source: PubChem
JMJD2A Tudor inh: blocks the human JMJD2A Tudor domain; O75164; Potency, µM (top dose mostly 114 µM), inactives show top-dose activity change, negative = inhibition, hits mostly inhibitors; AlphaScreen JMJD2A-Tudor / H3K4me3 peptide binding; hit rate 4.4% among 390,000; AID 504339; also: % is scaled to controls: 0 for no effect and ±100 for the full control effect; nearly all actives have a fitted effect of over 50% in size
Target sequence (O75164 whole entry, looked up, the tested form may be a part): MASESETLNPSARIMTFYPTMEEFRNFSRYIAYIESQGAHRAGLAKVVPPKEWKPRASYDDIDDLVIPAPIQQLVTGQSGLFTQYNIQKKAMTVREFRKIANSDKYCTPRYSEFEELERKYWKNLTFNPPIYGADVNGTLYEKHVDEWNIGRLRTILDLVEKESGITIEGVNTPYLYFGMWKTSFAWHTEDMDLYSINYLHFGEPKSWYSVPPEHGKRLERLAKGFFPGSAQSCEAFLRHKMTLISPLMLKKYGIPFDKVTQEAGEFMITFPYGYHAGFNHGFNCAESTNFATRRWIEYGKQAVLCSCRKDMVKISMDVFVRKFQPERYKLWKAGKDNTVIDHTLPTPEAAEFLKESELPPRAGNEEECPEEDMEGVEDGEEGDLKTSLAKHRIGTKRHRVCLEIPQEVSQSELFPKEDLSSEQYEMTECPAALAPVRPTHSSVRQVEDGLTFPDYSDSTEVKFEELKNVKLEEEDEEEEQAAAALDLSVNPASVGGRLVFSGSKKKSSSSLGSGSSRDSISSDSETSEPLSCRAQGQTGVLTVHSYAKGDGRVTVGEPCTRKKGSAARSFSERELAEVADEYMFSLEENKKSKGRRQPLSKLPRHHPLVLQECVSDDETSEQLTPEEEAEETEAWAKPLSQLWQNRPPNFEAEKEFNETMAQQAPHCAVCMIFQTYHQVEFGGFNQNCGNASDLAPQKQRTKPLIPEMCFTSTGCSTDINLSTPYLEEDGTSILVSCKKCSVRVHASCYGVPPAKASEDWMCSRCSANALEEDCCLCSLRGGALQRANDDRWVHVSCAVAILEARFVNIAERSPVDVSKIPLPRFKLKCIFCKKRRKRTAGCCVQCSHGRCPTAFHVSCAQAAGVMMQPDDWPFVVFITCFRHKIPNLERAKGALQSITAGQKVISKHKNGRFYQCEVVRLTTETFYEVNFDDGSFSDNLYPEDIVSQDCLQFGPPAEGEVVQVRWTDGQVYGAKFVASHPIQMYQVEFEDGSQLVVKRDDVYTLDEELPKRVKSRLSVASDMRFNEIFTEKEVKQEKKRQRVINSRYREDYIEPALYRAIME
BAZ2B inh: blocks human BAZ2B; Q9UIF8; Potency, µM (top dose mostly 114 µM), inactives show top-dose activity change, negative = inhibition, actives largely listed as inhibitors; AlphaScreen BAZ2B-H3K14Ac peptide displacement; hit rate 4.4% among 360,000; also: % is scaled to controls: 0 for no effect and ±100 for the full control effect; nearly all actives have a fitted effect of over 60% in size
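Complex of BAZ2B and biotin-H3K14Ac (50 nM apiece) forms over 30 min at RT, then faces library compounds up to 110 uM for another 30 min; AlphaScreen beads added, 20 min dark incubation, luminescence read.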
L3MBTL1 block: blocks human L3MBTL1; hit rate 0.66% among 230,000; Q9Y468; Potency, µM (titrated, usually from 57.1 µM), for the others: at the highest dose activity, negative = inhibition, most hits filed as inhibitors; AlphaScreen L3MBTL1–H3K9me1 peptide binding; also: % is scaled to controls: 0 for no effect and ±100 for the full control effect; nearly all actives have a fitted effect of over 60% in size
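AlphaScreen assay: L3MBTL1 (50 nM final) was preincubated 30 min at room temperature with biotinylated H3(1-15)K9me1 peptide (75 nM final), then 30 min with library compounds; streptavidin donor and nickel chelate acceptor beads (10 ug/mL final) added, 30 min dark.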
HP1b chromo inh: HP1-beta chromodomain-methylated histone interaction inhibition | hit rate 0.56% among 390,000 | Potency, µM (titrated, usually from 114 µM), for inactives: at the highest dose activity change, negative = inhibition, most hits filed as inhibitors | P83916 | AlphaScreen HP1-beta / biotin-H3K9me3 peptide binding | AID 540317; also: nearly all actives have a fitted effect of over 70% in size
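HP1-beta protein (50 nM final) preincubated 30 min at room temperature with biotinylated H3(1-18)K9me3 peptide (50 nM) in PBS pH 7.4, 0.01% Tween-20, then compound added for 30 min. AlphaScreen streptavidin donor/nickel chelate acceptor beads (10 ug/mL final), 30 min dark, luminescence read.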
G9a inh: inhibitors of human histone lysine methyltransferase G9a. Potency, µM (top dose mostly 102 µM), for inactives: top-dose activity, negative = inhibition, most hits filed as inhibitors. G9a H3K9 monomethylation, AlphaScreen, 2 h. hit rate 8.8% among 350,000. Q96KQ7; also: % is scaled to controls: 0 for no effect and ±100 for the full control effect; nearly all actives have a fitted effect of over 75% in size
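G9a (20 nM) preincubated 15 min RT with compounds, then 500 nM biotinylated H3K9 peptide and 20 uM SAM added; 2 h RT reaction. Monomethyl-H3K9 product detected by AlphaScreen with anti-H3K9me1 antibody, streptavidin donor and anti-rabbit IgG acceptor beads.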
Sfp inh: inhibitors of Bacillus subtilis Sfp phosphopantetheinyl transferase | Biochemical Sfp PPTase activity, qHTS | AID 1490 | hit rate 3.5% among 310,000 | Potency, µM, inactives show largest response in the series, negative = inhibition, usual class: inhibitors | Q9F4F7;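 also: the enzyme is Sfp with the accession as filed and its product quenches rhodamine fluorescence; 0% = enzyme reaction without inhibitor and -100% = no enzyme wells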
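With Hepes-Na pH 7.6 buffer containing 10 mM MgCl2, Sfp (15 nM) modified BHQ-2-YbbR (12.5 uM) using rhodamine-CoA (5 uM). Two reads 30 minutes apart at 525/598 nm yielded each well's rate.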
* hit, by the source's call; ? = inconclusive; · = not tested or not shown; [ ] = dose if it differs, or a comment. An excerpt weighted towards active compounds, which were near 12% of everything screened. Calls follow the shape of the dose curve; as a rule, active = well fitted curve in the direction sought with a large enough effect; inconclusive = small, poorly fitted or top-dose-only effect, or another doubt; inactive = no such curve, though single readings can be large; an effect the other way counts as inactive or inconclusive. Potency is read from the fitted curve at half-maximal effect.

SMILES	JMJD2A Tudor inh	BAZ2B inh	L3MBTL1 block	HP1b chromo inh	G9a inh	Sfp inh
CC(=O)OCC1=C[C@H]2[C@@H]3C(C)(C)[C@]3(OC(C)=O)C[C@@H](C)[C@]2(O)[C@@H]2C=C(C)C(=O)[C@@]2(O)C1	·	·	·	·	·	4%
O=C(CSc1ccccn1)Nc1ccc(NC(=O)CSc2ccccn2)cc1	-8%	-4%	4%	27%	·	4%
C#CCn1cc(/C=C2\NC(=O)NC2=O)c2ccccc21	?	?	·	-10%	?	-14%
CCn1c(SCC(=O)Nc2nc(-c3ccccc3)cs2)nnc1-c1ccccc1	-23%	-32%	0%	6%	?	-1%
Nc1cc(C(F)(F)F)ccc1S(=O)(=O)Nc1cccc2c1NCCC2	?	·	·	12%	·	·
CC12CC(O)C3C(CCC4=CC(=O)CCC43C)C1CCC2=CCO (stereo not given)	-8%	·	·	1%	·	·
C[C@H](CO)N1C[C@H](C)[C@@H](CN(C)C(=O)Nc2ccc(C(F)(F)F)cc2)Oc2ccc(NC(=O)Nc3ccc4c(c3)OCO4)cc2C1=O	?	·	-11%	-1%	·	·
O=C(/C=C/c1ccc(O)c(O)c1)OCCc1ccccc1	89µM*	·	·	-24%	3.5µM*	?
CNC(=O)c1ccc(NC(=O)CC2SC(N3CCCC3)=NC2=O)cc1 (stereo not given)	3%	-13%	-9%	40%	2µM*	·
Cc1ccccc1-n1c([C@@H]2C[C@H]2c2ccccc2)n[nH]c1=S	45µM*	-16%	-4%	9%	·	-4%
Cc1ccc(-n2c(-c3ccncc3)n[nH]c2=S)c(C)c1	18µM*	-14%	0%	32%	·	-26%
CC1=NN2C(=N)/C(=C\c3cc(C)n(-c4ccccc4)c3C)C(=O)N=C2S1	-5%	9%	·	49%	?	15%
Cc1ccccc1N(C(=O)c1ccccn1)C(C(=O)NCc1ccccc1)c1ccncc1 (stereo not given)	-7%	-10%	·	36%	45%	-3%
CCOc1ccc(NC(=S)Nc2ccc(Br)cc2Cl)cc1	-15%[57.1 µM]	-27%	-9%[11.4 µM]	14%	-27%	40µM*
CCCn1c(-c2ccncc2)n[nH]c1=S	7.9µM*	5%	3%	6%	?	?
Oc1ccc(/C=N/n2cc(-c3ccccc3)[nH]c2=S)cc1	4µM*	·	-29%	-14%	2.5µM*	18µM*
CC(=O)Nc1ccc(SCCCC(=O)c2ccccc2)cc1	-19%	-20%	·	25%	45µM*	7%
COc1ccc(CN2CCCCCC2)cc1Br	3.5µM*	?	1%	?	32µM*	0%
COC(=O)CN=Cc1c(O)n(-c2ccc(Cl)cn2)c(=O)c2ccccc12	-12%	-1%	4%	24%	-2%	8%
Cc1ccc([C@H]2C(C(=O)O)=CC[C@@H](c3ccc(C)cc3)N2S(=O)(=O)c2ccc(C)cc2)cc1	-31%	·	1%	8%	·	·
COC(=O)c1ccc(C(=O)N2CCCC(CNC(=O)c3ccccc3Cl)C2)cc1 (stereo not given)	-7%	3%	7%	32%	-2%	12%
COc1ccccc1NC(=O)CSc1nnc(Cc2cccs2)n1C	-13%	-10%	35%	28%	-41%[59 µM]	·
Oc1ccc(Cl)cc1C1=Nc2ccccc2N=C(c2ccco2)C1	-15%	1%	-13%	31%	-11%[59 µM]	-10%
COc1cccc2cc(C(=O)NCc3ccc(Cl)cc3)c(=O)oc12	-10%	-1%	·	13%	26%	6%
C[N+](C)(C)CCC(=O)c1cccc2ccccc12	·	·	·	·	0.5µM*	18µM*
SMILES	JMJD2A Tudor inh	BAZ2B inh	L3MBTL1 block	HP1b chromo inh	G9a inh	Sfp inh
Cc1ccc(-c2nn3c(-c4ccccc4)nnc3c3ccccc23)cc1	0%	-1%	·	25%	19%[59 µM]	·
Cc1[nH]c2ccc(F)cc2c1CCN(Cc1cccnc1)C(=S)Nc1ccccc1	?	·	·	-2%	56µM*	13%
O=[N+]([O-])c1ccc(Nc2ccc(F)cc2)cc1	-17%	-17%	·	21%	9%	9%
CCOc1ccc(NC(=O)/C=C/c2ccccc2)c([N+](=O)[O-])c1	-24%	-30%	-1%	-10%	4%[59 µM]	16%
Cc1cc(C)n2nc(SCc3cc(=O)oc4cc(O)ccc34)nc2n1	·	50µM*	·	·	?	-15%
COc1ccc(Nc2nc(S(=O)(=O)c3ccc(C)cc3)c(Cl)s2)cc1	?	-32%	0%	-4%	45µM*	7%
CCN1CCN(CC(O)COc2ccc(C(C)=O)cc2)CC1 (stereo not given)	-30%	2%	1%	52%	50µM*	10%
Cc1cc(C)n2nc(SCc3nnc(-c4ccc(F)cc4)o3)nc2n1	·	-18%	-2%	·	32µM*	-16%
O=C(NCCNCc1ccccn1)c1ccco1	-17%	?	-4%	37%	9%	14%
Cc1cc(C)nc(NC(=O)CSc2nn(-c3ccccc3)c(=S)s2)n1	?	79µM*	-9%	12%	?	-6%
O=c1[nH]c(/C=C\c2ccc(O)cc2)nc(O)c1[N+](=O)[O-]	0%	-26%	-9%	48%	71µM*	18%
COc1cccc(C2CC(=O)N(c3ccc(F)cc3)C3=C2C(=O)OC3)c1OC (stereo not given)	-4%	-7%	·	7%	-26%[59 µM]	·
O=C(NCSc1ccnc(SCNC(=O)c2ccc(F)cc2)n1)c1ccc(F)cc1	-29%	-30%	8%	20%	2.8µM*	8.9µM*
COc1ccc(Nc2ncc(C(=O)N3CCN(c4ccc(OC)cc4)CC3)c3ccccc23)cc1	?	-38%	·	8%	18µM*	·
Cc1ccc(/C=N/NC(=O)c2ccccn2)o1	-13%	-2%	0%	36%	?	56µM*
Fc1ccc(C[n+]2csc3ccccc32)cc1	?	56µM*	-7%	15%	?	45µM*
Cc1cccc(-c2ccc3ncnc(N(C)Cc4ccco4)c3c2)c1	·	-27%	8%	·	-23%[12.7 µM]	·
O=C1C2CCCN2C(=O)N1CCN1CCN(c2cccc(C(F)(F)F)c2)CC1 (stereo not given)	?	·	·	33%	·	·
